PubChem BioAssay (Tox21)
Inconclusive results are not listed. Active and inactive are the calls of the source. Unless noted, the call rests on the fitted dose curve; in most records, active means well fitted curve in the direction sought with a large enough effect in the repeat runs; inconclusive means weak or mixed curves; inactive means no such curve, though single readings can be large; an effect the other way counts as inactive or inconclusive.

Key:
[1] = qHTS assay to identify small molecule antagonists of the estrogen related receptor (ERR) signaling pathway - cell viability counter screen (AID 1224818);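 further: series mostly up to about 46 µM; viability measured after 17.5 h of compound exposure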
How it was run: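 Cytotoxicity check run alongside the ERR antagonist screen: cells exposed to test compounds 17.5 h at 37 C, viability taken as CellTiter-Fluor fluorescence intensity.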

[2] = qHTS assay to identify small molecule antagonists of the estrogen related receptor (ERR) signaling pathway (AID 1224819;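 further: luminescence from an ERR-driven luciferase reporter measured with One-Glo reagent; series mostly up to about 46 µM; nearly all actives have a fitted effect of over 50% in size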)
How it was run: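 ERR reporter cells were plated at 2,000 cells/well and left 6 h at 37 C/5% CO2 before pin-tool transfer of compounds in DMSO. After 18 h at 37 C, One-Glo was added and luminescence was read 30 min later at room temperature.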

[3] = test system: estrogen-related receptor alpha (ERRalpha) with PGC-1alpha coactivator, human; assay: qHTS assay to identify small molecule antagonists of the estrogen related receptor signaling pathway with the pleiotropic PPARgamma coactivator (PGC) (AID 1224821; calls by dose curve;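 further: series mostly up to about 46 µM; lower luminescence signal means antagonism of PGC/ERR signalling; nearly all actives have a fitted effect of over 50% in size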)
How it was run: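 A PGC/ERR cell line supplied by NTP is seeded, allowed 6 h at 37 C, and treated with test compounds in DMSO for 18 h. Signal is then measured as luciferase luminescence using One-Glo.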

[4] = qHTS assay to identify small molecule antagonists of the estrogen related receptor signaling pathway with the pleiotropic PPARgamma coactivator (PGC) cell viability counter screen (AID 1224822;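 further: series mostly up to about 46 µM; viability read after 17.5 h compound exposure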)
How it was run: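 Viable cell signal (CellTiter-Fluor, 30 min, 37 C/5% CO2) was measured in PGC/ERR cells after a 17.5 h compound incubation.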

[5] = qHTS assay to identify small molecule agonists of the estrogen related receptor signaling pathway with the pleiotropic PPARgamma coactivator (PGC) (AID 1224823)
How it was run: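 Compounds dissolved in DMSO are added by pin tool to PGC/ERR cells that have settled for 6 h, and incubation continues 18 h at 37 C. Reporter output is measured as One-Glo luminescence.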

[6] = qHTS assay to identify small molecule agonists of the estrogen related receptor (ERR) signaling pathway (AID 1224820)
How it was run: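 An ERR cell line provided by NTP was seeded at 2,000 cells per well and allowed to settle for 6 h before compounds in DMSO were added. After 18 h at 37 C, luciferase activity was measured by One-Glo luminescence.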

Measured: Potency

CCCN(CCC)CCc1ccc(O)c(O)c1
not listed: [6]
inactive: all other assays above

CN(C(=O)Cc1ccc(Cl)c(Cl)c1)C(CN1CCCC1)c1cccc(OCC(=O)O)c1 (stereo not given)
not listed: [3]
inactive: all other assays above

C[N+]1(C)C2CCC1CC(OC(=O)c1c[nH]c3ccccc13)C2 (stereo not given)
not listed: [6]
inactive: all other assays above
